Source: PubChem BioAssay (Sanford-Burnham Center for Chemical Genomics)
In the library only some 2% were active in any assay of this set; here they are far more common.
Neddyl block: cullin neddylation inhibition; actives 0.58% (n = 360,000); P61081+Q13564; inhibition, % at 25 µM; TR-FRET cullin neddylation, biochemical; in the data active means inhibition above about 36%
NPR1 activator: GC-A (human) enzyme activation; P16066; HEK293 GC-A cells, cGMP TR-FRET, EC30 ANP; 0% at EC30 ANP, 100% saturating ANP; activation, % at 10 µM; actives 0.14% (n = 370,000); AID 1671463; in the data active means activation above about 40%
A3G deaminase: blocks human APOBEC3G single-stranded DNA deamination; Q9HC16; recombinant A3G, ssDNA deamination FAM/TAMRA fluorescence; inhibition, % at 20 µM; actives 0.28% (n = 330,000); AID 493012;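 active means inhibition of at least 40% at 20 µM, with no more than 30% in the related APOBEC3A deaminase screen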;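 further: plate controls were DMSO wells with A3G for no effect and wells lacking A3G enzyme for full effect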
GC-B act: GC-B (human) receptor activation; HEK293-GC-B cells, CNP EC30, cGMP TR-FRET; 0% at EC30 CNP, 100% saturating CNP; P20594; activation, % at 10 µM; actives 0.11% (n = 370,000); AID 1920062;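 active means activation at 10 µM reaching about 35% in either raw or pattern-adjusted values, limit read from the data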
Target sequence (P20594 whole entry, looked up): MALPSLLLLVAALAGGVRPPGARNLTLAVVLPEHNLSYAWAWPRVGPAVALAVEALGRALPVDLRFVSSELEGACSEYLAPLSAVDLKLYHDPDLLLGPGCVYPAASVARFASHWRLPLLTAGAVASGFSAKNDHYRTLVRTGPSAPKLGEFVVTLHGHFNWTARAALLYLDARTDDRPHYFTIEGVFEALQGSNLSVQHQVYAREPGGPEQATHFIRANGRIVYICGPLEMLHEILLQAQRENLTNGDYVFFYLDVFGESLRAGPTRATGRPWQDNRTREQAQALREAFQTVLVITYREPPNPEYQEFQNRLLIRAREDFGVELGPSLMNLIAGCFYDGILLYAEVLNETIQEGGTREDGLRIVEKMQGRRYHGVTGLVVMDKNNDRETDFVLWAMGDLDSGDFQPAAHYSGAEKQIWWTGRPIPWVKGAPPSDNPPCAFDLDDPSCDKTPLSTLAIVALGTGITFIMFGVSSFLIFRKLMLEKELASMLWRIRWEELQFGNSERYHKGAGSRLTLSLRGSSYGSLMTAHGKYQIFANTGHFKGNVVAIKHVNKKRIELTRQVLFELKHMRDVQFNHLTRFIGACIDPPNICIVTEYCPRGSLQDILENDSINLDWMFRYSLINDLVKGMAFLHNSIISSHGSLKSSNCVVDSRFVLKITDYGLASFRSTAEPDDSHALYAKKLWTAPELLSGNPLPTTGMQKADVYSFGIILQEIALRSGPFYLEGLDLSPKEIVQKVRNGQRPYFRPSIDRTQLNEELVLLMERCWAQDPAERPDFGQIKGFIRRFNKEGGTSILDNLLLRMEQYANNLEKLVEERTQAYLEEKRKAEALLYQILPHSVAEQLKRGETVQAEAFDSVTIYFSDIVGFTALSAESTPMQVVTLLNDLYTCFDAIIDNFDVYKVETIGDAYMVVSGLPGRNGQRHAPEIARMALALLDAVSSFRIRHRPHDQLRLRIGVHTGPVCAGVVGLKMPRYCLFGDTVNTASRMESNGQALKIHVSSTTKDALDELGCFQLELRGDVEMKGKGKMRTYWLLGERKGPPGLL
PfG6PD inh: PfG6PD (Plasmodium falciparum) enzyme inhibition; PfGluPho enzyme, NADPH resazurin-diaphorase fluorescence; inhibition, % at 20 µM; AID 504690; actives 0.78% (n = 350,000);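 active means inhibition reaching at least a set limit at 20 µM in the primary screen, cut at about 59% in these data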;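 further: 0% = DMSO wells with substrate and 100% = DMSO wells lacking glucose-6-phosphate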
APOBEC3A inh: human APOBEC3A DNA deaminase inhibition; recombinant A3A, FAM/TAMRA ssDNA deamination fluorescence; inhibition, % at 20 µM; actives 0.41% (n = 330,000);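 active means at least 40% inhibition at 20 µM here, with at most 30% in a related deaminase screen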;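 further: plate controls were A3A with DMSO for no effect and wells lacking A3A enzyme for full effect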
Neddyl conf: cullin neddylation inhibition, confirmation; shares compounds with Neddyl block; TR-FRET cullin neddylation biochemical assay; calls only at 25 µM; actives 13% (n = 1,800); in the data active means inhibition above about 40%;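 further: neddylation substrate is the cullin 1 ring ligase complex with SKP2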
The depositor's hits bear a star; i = inactive; x = no result shown; + = active, no number.

SMILES | Neddyl block | NPR1 activator | A3G deaminase | GC-B act | PfG6PD inh | APOBEC3A inh | Neddyl conf
O=C(N[C@H](Cc1ccccc1)C(=O)N1CCN(CC(=O)N2CCCC2)CC1)[C@H]1O[C@@H](n2ccc(=O)[nH]c2=O)[C@H](O)[C@@H]1O | x | 0 | x | 0 | x | x | x
C/C(=C/c1nc(N)n(Cc2ccccc2)c1Cc1ccccc1)Cn1[nH]c(=O)n(-c2ccccc2)c1=O | x | 3 | x | 3 | x | x | x
Cc1ccc(OCCN2C(=O)CSC2=O)cc1 | -10 | 12 | -1 | 5 | 7 | -2 | x
Cc1ccc(N(C(=O)c2snc(C(N)=O)c2N)C(C(=O)NCC2CCCO2)c2ccc3ncccc3c2)cc1 (stereo unspecified) | 43* | -14 | -9 | -7 | -5 | -3 | i
O=C1Nc2cc(C(=O)NCCCN3CCCC3)ccc2S/C1=C/c1ccccc1F | 11 | 20 | -1 | -2 | 26 | -2 | x
CN(C)c1ccc(/C=N/NC(=O)c2cccc(N3CCCC3=O)c2)cc1 | 42* | -10 | -3 | -7 | 5 | -3 | i
COc1cc(C(=O)NC2CCN(C)CC2)ccc1Nc1ncc2c(n1)N(CCc1ccccc1)CCC(=O)N2C | 39* | 7 | x | 7 | -9 | x | i
Cc1c(Cl)ccc2sc(NC(=O)c3ccco3)nc12 | 42* | 16 | -4 | -10 | -4 | 1 | i
CCOC(=O)[C@@]12CN(C(=O)OC(C)(C)C)CC=C1N(Cc1ccc(OC)cc1)C(=O)[C@H]2CC(=O)N1CCSCC1 | x | -2 | x | 9 | x | x | x
CCOC(=O)N1C(=O)C[C@](Sc2ccc(OC)cc2)(C(=O)N2CCOCC2)[C@H]1c1ccc(OC)cc1 | x | -1 | x | -2 | x | x | x
COC(=O)C1=C(C)N(Cc2ccccc2C(F)(F)F)C(=NCc2ccccc2)NC1c1cccc(F)c1 (stereo unspecified) | x | -18 | x | -12 | x | x | x
O=C(OCc1cc(=O)n2ccsc2n1)c1ccccc1NCCO | 39* | 1 | 23 | -2 | 9 | 35 | x
Cc1cc(=O)oc2cc(OCc3nnc(-c4ccccc4Br)o3)ccc12 | 44* | 1 | -9 | -1 | 9 | -11 | i
O=C(c1ccncc1)N1CCC(Oc2cccnc2)CC1 | x | 1 | x | 1 | x | x | x
O=S(=O)(Nc1nc2ccccc2nc1Nc1ccc2c(c1)OCO2)c1ccc(F)cc1 | 38* | 1 | 3 | 2 | -2 | 4 | i
O=C(N/N=C/c1cn(-c2ccccc2)nc1-c1ccccc1)c1ccco1 | 41* | 0 | -11 | 4 | 3 | -4 | i
Nc1cc(OCC(F)(F)F)cc([N+](=O)[O-])c1 | -18 | 3 | -6 | -3 | 1 | -4 | x
CNC(=S)N/N=C/c1cccc(OCc2ccccc2F)c1 | -6 | 18 | -7 | 24 | 42 | -2 | x
CCOC(=O)N1CCC(Nc2cc(C)nc3c(-c4ccccc4OC)c(C)nn23)CC1 | 40* | 7 | -5 | 12 | -4 | 0 | i
Cc1cc(C)c(C#N)c(N2CCOCC2)n1 | 46* | 2 | -7 | 1 | 5 | -2 | +
CCC/C(=C1/c2ccccc2C(=O)N1c1ccccc1)c1ccc2[nH]ccc2c1 | 44* | -7 | -6 | -16 | -14 | 0 | i
CC(C)NS(=O)(=O)c1ccc(CCC(=O)N2CCc3ccccc3C2)cc1 | -3 | -3 | -6 | -2 | -12 | -2 | x
COc1cc2[nH]c3c(c2cc1OC)CCN1CCCC[C@@H]31 | 49* | -5 | -7 | -3 | 12 | 3 | i
CC1(C)Cc2c(C#N)c(NCCc3ccccc3)nc(-c3ccco3)c2CO1 | x | 35 | -5 | 48* | 24 | -1 | x
O=C(Nc1ccc2c(c1)OCO2)c1cc(-c2ccc(O)cc2)on1 | 52* | 3 | 3 | 1 | 2 | 3 | +
SMILES | Neddyl block | NPR1 activator | A3G deaminase | GC-B act | PfG6PD inh | APOBEC3A inh | Neddyl conf
O=Cc1ccc(-c2cccs2)s1 | x | -3 | x | -5 | 15 | x | x
COC(=O)[C@]12C[C@H](CC(=O)N3CCC(c4ccccc4)CC3)C(=O)N(CCc3ccc(OC)c(OC)c3)C1=C[C@H](C(C)C)O[C@@H]2C1CC1 | x | -5 | x | -6 | x | x | x
CCc1cc(=O)oc2cc(OCc3nn[nH]n3)ccc12 | 40* | x | -8 | x | -33 | 5 | i
CCC(C)[C@H](NC(=O)[C@H](CC(C)C)NC(=O)OC(C)(C)C)C(=O)N[C@@H](Cc1ccccc1)C(=O)OC (stereo partly specified) | x | -12 | x | -22 | x | x | x
COCCCNC(=O)c1cccn2c(=O)c3cc4ccccc4cc3nc12 | 40* | -4 | -6 | -1 | -73 | -3 | i
CCOC(=O)c1cnc2c(C(=O)OC)cccc2c1NCc1ccco1 | 42* | 10 | -1 | -8 | 6 | -3 | i
Cc1cccc(-c2n[nH]c(=S)n2/N=C/C=C/c2ccco2)c1 | 60* | -11 | 54 | -10 | 21 | 52 | i
Cc1c(OC(C)C(=O)NCC2CCC(C(=O)O)CC2)ccc2c3c(c(=O)oc12)CCCC3 (stereo unspecified) | 55* | 1 | -2 | 4 | -24 | -4 | i
COC(=O)[C@]12C[C@H](CC(=O)NCCCCc3ccccc3)C(=O)N(Cc3ccc(Cl)cc3Cl)C1=C[C@H](COCc1ccccc1)O[C@@H]2C | x | -3 | x | 3 | x | x | x
O=C(Nc1ccc(F)cc1Cl)C1CCCN1S(=O)(=O)c1cccc2cccnc12 (stereo unspecified) | x | -1 | x | 6 | x | x | x
COc1ccc(-c2nc3ccc(C(=O)NCCCN4CCOCC4)cc3nc2-c2ccc(OC)cc2)cc1 | 46* | 14 | 3 | 1 | 8 | 0 | i
CCCc1cc(=O)n2[nH]c(-c3cc(OC)c(OC)c(OC)c3)nc2n1 | 39* | 3 | -3 | 1 | -5 | -1 | i
CC(C)CCSc1nc(N2CCOCC2)c2c(c1C#N)CC(C)(C)OC2 | -97 | 35 | 0 | 43* | 16 | 4 | x
CC(Oc1ccccc1)C(=O)N1CCN(c2ncccn2)CC1 (stereo unspecified) | -7 | 2 | -3 | 5 | 0 | 1 | x
COc1ccc(Nc2nc(-c3ccncc3)nc3ccccc23)cc1 | 43* | -26 | 9 | 0 | 4 | -1 | i
Cc1ccc2nc(C)cc(C(=O)OCC(=O)Nc3cccnc3Cl)c2c1 | 44* | -1 | 1 | 2 | -4 | 4 | i
CCCCN1C[C@@H](COCc2ccccc2)Oc2cc(F)ccc2S1(=O)=O | x | -2 | x | 10 | x | x | x
COc1ccccc1-c1cc(C(F)(F)F)nc(N2CCCCC2)n1 | -21 | 0 | 0 | 7 | 5 | 1 | x
CCOC(=O)c1ccc(N=C2SC(C(=O)NC)CC(=O)N2Cc2ccc(F)cc2)cc1 (stereo unspecified) | -11 | 0 | 1 | 3 | 5 | -3 | x
CCN(CC)c1ccc(/C=N/NC(=O)Nc2ccccc2)cc1 | 39 | -6 | -9 | -4 | 17 | -2 | x
C=CCNC(=O)C(C#N)c1nc2ccccc2nc1N1CCN(Cc2ccccc2)CC1 (stereo unspecified) | 42* | x | -4 | x | -16 | -5 | i
